# Laboratory results taken from publication PMC7862700, “An all-to-all approach to the identification of sequence-specific readers for epigenetic DNA modifications on cytosine”.
# Legend:
# Experiment in all cases: DAPPL (digital affinity profiling via proximity ligation, sequencing); 10 mM Tris-HCl pH 7.5, 50 mM NaCl, 1 mM DTT, 4% glycerol, room temperature, 30 min; GST-TFs on glutathione beads, 16-mer random dsDNA library, 0.1% formaldehyde crosslink after washing; high values mean tight binding
# [1] = biological target: T1, FEV (Homo sapiens, UniProt Q99581 1-238); details: protein: recombinant; tags: N-terminal GST; dsDNA, one strand shown
# T1 sequence: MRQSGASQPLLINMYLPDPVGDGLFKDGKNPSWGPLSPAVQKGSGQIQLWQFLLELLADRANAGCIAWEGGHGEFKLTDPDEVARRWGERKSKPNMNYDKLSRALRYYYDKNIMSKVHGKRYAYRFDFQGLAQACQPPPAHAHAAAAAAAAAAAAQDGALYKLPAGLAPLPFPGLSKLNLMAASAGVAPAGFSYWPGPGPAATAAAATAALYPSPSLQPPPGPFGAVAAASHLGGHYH
# How it was run: (§1)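 Each value of binding signal is a hexamer's read frequency for a factor divided by the same hexamer's frequency in the tag-only sample. Barcoded, bead-captured GST fusions of human transcription factors made in yeast were pooled with that sample and incubated with 200 nmole of a random double-stranded 16-mer DNA library in Tris/NaCl/DTT/glycerol buffer at room temperature for 30 min. Washing, 0.1% formaldehyde crosslinking, proximity ligation, PCR and Illumina NextSeq500 sequencing followed.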
# [2] = biological target: ETV5 (Homo sapiens, UniProt P41161 1-510); details: protein: recombinant; tags: N-terminal GST; dsDNA, one strand shown
# ETV5, sequence (P41161 whole entry): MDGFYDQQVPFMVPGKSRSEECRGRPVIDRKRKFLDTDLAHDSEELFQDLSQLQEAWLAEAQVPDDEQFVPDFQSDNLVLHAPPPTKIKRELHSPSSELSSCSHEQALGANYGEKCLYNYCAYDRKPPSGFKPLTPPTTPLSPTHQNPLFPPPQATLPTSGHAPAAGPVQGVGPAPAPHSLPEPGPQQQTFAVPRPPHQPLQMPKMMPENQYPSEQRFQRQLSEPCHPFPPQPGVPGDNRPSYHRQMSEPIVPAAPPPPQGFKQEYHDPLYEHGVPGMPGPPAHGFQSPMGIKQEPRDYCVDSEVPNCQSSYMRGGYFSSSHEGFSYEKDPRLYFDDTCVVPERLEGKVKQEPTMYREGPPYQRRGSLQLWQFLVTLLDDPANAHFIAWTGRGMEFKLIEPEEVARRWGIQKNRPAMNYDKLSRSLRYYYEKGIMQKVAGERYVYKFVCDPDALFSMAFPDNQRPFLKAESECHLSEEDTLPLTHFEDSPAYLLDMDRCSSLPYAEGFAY
# How it was run: as §1
# [3] = biological target: HSF1 (Homo sapiens, UniProt Q00613 1-529); details: protein: recombinant; tags: N-terminal GST; chain copies: 3; dsDNA, one strand shown
# HSF1, sequence (Q00613 whole entry): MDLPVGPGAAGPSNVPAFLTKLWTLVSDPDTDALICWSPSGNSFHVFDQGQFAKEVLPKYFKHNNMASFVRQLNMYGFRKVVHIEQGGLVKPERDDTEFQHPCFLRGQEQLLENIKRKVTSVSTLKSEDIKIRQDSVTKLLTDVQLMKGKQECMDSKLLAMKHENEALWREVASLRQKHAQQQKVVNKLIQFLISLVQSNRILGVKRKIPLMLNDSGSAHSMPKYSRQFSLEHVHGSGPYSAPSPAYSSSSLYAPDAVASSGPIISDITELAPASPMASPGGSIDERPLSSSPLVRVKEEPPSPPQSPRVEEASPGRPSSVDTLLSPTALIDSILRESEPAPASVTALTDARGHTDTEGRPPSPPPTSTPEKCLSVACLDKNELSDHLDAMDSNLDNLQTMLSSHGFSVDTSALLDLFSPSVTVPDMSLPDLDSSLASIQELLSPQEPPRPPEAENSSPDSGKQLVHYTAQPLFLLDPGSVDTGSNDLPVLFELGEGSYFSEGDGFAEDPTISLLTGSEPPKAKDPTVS
# How it was run: as §1
# [4] = biological target: T2, SPIC (Homo sapiens, UniProt Q8N5J4 1-248); details: protein: recombinant; tags: N-terminal GST; dsDNA, one strand shown
# T2 sequence: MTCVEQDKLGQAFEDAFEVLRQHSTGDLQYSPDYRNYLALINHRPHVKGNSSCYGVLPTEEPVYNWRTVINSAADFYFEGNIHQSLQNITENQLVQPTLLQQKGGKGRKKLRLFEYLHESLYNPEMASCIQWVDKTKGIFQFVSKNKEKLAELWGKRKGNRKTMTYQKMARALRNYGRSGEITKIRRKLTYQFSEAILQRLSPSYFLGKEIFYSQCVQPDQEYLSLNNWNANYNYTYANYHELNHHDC
# How it was run: as §1
# [5] = biological target: ELF4 (Homo sapiens, UniProt Q99607 1-663); details: protein: recombinant; tags: N-terminal GST; dsDNA, one strand shown
# ELF4, sequence (Q99607 whole entry): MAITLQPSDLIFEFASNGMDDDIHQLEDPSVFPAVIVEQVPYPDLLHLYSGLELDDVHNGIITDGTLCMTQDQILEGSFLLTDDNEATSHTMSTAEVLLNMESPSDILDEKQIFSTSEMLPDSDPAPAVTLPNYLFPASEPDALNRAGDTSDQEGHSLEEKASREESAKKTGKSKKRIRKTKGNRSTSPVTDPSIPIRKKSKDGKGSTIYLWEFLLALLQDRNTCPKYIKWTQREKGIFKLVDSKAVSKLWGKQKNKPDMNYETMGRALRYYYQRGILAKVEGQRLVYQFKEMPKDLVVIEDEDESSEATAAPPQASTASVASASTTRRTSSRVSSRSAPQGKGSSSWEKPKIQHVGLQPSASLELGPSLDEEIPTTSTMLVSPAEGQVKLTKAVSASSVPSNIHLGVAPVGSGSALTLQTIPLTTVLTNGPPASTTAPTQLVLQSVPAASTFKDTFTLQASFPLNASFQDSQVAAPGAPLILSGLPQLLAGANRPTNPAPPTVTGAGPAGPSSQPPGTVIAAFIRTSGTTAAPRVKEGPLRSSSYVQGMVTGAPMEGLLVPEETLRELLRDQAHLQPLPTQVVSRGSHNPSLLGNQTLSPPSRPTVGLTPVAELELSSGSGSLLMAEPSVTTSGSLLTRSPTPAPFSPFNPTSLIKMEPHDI
# How it was run: as §1
# [6] = biological target: T3, ELK4 (Homo sapiens, UniProt P28324-2 1-405); details: protein: recombinant; tags: N-terminal GST; dsDNA, one strand shown
# T3 sequence: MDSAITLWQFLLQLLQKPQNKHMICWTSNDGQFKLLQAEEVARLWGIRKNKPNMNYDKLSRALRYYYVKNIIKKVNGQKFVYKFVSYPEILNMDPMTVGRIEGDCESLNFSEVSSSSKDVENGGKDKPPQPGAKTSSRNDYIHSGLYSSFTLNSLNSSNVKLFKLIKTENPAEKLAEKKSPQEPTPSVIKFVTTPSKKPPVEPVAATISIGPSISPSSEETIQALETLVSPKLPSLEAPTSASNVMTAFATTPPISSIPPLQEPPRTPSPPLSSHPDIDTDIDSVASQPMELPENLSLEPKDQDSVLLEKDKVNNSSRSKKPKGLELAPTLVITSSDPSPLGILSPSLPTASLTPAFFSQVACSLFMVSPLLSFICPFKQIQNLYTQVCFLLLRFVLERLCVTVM
# How it was run: as §1
# [7] = biological target: T4, ETV2 (Homo sapiens, UniProt O00321 1-342); details: protein: recombinant; tags: N-terminal GST; dsDNA, one strand shown
# T4 sequence: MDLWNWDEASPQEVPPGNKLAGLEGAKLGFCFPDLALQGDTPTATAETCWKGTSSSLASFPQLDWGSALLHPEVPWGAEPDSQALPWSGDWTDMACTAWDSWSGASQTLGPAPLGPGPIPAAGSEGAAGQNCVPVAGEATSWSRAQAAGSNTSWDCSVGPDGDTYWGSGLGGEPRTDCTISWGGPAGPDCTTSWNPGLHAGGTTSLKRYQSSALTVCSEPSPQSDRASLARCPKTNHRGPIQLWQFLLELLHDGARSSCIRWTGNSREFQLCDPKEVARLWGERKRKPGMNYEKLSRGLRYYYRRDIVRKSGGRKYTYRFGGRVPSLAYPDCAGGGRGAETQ
# How it was run: as §1
# [8] = biological target: T5, ELF3 (Homo sapiens, UniProt P78545 1-371); details: protein: recombinant; tags: N-terminal GST; dsDNA, one strand shown
# T5 sequence: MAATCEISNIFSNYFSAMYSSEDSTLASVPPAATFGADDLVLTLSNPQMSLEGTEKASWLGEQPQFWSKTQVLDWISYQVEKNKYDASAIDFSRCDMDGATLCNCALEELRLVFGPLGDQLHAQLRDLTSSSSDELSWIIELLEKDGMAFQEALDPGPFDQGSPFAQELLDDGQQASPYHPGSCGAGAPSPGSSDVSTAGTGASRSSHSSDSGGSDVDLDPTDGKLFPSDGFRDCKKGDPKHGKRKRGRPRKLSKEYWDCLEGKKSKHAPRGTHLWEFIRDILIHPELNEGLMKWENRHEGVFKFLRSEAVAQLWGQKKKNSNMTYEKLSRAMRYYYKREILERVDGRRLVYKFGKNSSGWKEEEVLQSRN
# How it was run: as §1
# [9] = biological target: CRX (Homo sapiens, UniProt O43186 1-299); details: protein: recombinant; tags: N-terminal GST; dsDNA, one strand shown
# CRX, sequence (O43186 whole entry): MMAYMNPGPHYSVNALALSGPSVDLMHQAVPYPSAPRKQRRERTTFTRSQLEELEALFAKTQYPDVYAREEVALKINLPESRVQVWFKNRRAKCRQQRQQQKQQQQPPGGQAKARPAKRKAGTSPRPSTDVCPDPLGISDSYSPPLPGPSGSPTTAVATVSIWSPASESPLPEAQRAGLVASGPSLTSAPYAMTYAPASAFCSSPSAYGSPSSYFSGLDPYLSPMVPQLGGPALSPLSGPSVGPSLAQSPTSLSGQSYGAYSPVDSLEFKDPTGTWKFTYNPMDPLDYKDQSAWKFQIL
# How it was run: as §1
# [10] = biological target: ETV1 (Homo sapiens, UniProt P50549 1-477); details: protein: recombinant; tags: N-terminal GST; dsDNA, one strand shown
# ETV1, sequence (P50549 whole entry): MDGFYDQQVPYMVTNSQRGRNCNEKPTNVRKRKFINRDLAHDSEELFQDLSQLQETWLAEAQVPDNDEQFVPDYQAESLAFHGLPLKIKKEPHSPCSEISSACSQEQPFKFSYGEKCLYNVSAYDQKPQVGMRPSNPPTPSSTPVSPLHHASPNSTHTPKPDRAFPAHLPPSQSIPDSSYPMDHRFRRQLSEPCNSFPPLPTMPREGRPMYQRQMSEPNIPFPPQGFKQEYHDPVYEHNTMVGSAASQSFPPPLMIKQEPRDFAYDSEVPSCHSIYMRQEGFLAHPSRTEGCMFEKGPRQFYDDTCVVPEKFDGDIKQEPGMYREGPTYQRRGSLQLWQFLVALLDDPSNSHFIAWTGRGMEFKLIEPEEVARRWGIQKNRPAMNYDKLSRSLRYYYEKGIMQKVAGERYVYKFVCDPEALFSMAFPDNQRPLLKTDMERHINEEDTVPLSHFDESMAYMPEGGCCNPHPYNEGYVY
# How it was run: as §1
# [11] = biological target: T6, ERF (Homo sapiens, UniProt P50548 1-548); details: protein: recombinant; tags: N-terminal GST; dsDNA, one strand shown
# T6 sequence: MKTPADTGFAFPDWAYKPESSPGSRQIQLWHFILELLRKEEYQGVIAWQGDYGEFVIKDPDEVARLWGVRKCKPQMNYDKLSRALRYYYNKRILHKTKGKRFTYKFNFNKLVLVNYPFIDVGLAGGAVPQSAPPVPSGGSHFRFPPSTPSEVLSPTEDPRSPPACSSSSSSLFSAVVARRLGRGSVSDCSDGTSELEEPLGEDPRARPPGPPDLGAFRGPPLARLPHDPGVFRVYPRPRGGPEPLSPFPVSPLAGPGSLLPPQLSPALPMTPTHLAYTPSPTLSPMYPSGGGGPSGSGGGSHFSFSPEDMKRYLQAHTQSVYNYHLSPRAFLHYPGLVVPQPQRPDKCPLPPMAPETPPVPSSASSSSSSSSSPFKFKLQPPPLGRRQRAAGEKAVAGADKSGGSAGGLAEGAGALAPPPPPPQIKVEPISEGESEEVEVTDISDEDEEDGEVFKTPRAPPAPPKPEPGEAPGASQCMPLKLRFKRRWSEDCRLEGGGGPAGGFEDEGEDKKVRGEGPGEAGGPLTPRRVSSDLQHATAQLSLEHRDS
# How it was run: as §1
# [12] = biological target: T7, ETV3L (Homo sapiens, UniProt Q6ZN32 1-361); details: protein: recombinant; tags: N-terminal GST; dsDNA, one strand shown
# T7 sequence: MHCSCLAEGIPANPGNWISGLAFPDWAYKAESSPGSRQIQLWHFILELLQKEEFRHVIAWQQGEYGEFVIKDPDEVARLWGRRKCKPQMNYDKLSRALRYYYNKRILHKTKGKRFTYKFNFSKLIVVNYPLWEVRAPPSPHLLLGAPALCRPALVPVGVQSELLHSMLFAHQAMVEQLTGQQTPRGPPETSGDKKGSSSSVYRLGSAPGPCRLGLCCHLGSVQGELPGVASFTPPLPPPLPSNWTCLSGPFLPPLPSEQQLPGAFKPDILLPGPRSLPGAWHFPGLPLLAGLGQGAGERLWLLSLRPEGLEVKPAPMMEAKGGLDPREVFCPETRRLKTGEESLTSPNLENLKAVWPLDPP
# How it was run: as §1
# [13] = biological target: T8, ETS2 (Homo sapiens, UniProt P15036 1-469); details: protein: recombinant; tags: N-terminal GST; dsDNA, one strand shown
# T8 sequence: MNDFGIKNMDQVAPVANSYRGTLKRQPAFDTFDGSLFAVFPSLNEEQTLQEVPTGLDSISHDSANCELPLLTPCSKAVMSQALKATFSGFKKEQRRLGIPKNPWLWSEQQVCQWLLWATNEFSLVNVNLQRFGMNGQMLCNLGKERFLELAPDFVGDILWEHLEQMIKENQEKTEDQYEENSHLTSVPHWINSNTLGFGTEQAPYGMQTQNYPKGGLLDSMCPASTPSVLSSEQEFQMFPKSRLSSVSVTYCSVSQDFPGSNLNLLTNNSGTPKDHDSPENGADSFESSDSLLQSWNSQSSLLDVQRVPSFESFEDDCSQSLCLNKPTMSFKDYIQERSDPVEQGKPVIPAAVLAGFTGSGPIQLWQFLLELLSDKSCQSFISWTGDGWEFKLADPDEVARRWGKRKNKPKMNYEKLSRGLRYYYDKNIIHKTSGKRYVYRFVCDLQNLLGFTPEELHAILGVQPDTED
# How it was run: as §1
# [14] = biological target: T9, SPDEF (Homo sapiens, UniProt O95238 1-335); details: protein: recombinant; tags: N-terminal GST; dsDNA, one strand shown
# T9 sequence: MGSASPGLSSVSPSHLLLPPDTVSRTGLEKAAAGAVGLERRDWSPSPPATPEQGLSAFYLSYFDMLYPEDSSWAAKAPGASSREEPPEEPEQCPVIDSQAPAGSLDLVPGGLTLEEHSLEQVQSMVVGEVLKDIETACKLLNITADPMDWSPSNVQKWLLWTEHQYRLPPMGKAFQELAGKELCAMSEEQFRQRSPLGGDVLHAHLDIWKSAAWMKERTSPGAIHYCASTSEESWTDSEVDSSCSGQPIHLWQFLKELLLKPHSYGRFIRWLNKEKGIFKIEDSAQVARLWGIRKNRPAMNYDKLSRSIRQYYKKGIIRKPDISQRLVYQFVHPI
# How it was run: as §1
# [15] = biological target: T10, ETV7 (Homo sapiens, UniProt Q9Y603 1-341); details: protein: recombinant; tags: N-terminal GST; dsDNA, one strand shown
# T10 sequence: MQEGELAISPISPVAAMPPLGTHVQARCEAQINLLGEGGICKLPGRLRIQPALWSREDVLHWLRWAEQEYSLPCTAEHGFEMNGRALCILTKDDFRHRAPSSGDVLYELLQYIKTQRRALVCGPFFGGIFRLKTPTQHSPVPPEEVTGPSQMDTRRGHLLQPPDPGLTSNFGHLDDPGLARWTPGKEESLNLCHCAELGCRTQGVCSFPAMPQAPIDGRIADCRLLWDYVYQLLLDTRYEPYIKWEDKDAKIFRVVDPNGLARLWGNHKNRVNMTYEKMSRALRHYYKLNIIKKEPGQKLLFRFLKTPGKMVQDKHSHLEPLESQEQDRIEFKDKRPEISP
# How it was run: as §1
# [16] = biological target: T11, ELF5 (Homo sapiens, UniProt Q9UKW6-2 1-255); details: protein: recombinant; tags: N-terminal GST; dsDNA, one strand shown
# T11 sequence: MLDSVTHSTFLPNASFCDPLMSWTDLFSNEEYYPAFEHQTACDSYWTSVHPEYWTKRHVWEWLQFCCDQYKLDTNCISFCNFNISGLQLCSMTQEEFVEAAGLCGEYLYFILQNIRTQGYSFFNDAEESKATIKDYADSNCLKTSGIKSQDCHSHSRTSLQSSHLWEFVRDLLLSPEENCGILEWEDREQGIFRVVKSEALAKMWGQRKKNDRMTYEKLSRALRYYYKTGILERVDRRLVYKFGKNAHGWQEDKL
# How it was run: as §1
# [17] = biological target: T12, ETV3 (Homo sapiens, UniProt P41162-2 1-143); details: protein: recombinant; tags: N-terminal GST; dsDNA, one strand shown
# T12 sequence: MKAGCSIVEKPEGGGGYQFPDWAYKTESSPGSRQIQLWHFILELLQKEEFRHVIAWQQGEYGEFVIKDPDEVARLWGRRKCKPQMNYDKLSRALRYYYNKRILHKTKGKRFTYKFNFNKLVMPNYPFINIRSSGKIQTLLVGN
# How it was run: as §1
# [18] = biological target: ETV6 (Homo sapiens, UniProt P41212 1-452); details: protein: recombinant; tags: N-terminal GST; dsDNA, one strand shown
# ETV6, sequence (P41212 whole entry): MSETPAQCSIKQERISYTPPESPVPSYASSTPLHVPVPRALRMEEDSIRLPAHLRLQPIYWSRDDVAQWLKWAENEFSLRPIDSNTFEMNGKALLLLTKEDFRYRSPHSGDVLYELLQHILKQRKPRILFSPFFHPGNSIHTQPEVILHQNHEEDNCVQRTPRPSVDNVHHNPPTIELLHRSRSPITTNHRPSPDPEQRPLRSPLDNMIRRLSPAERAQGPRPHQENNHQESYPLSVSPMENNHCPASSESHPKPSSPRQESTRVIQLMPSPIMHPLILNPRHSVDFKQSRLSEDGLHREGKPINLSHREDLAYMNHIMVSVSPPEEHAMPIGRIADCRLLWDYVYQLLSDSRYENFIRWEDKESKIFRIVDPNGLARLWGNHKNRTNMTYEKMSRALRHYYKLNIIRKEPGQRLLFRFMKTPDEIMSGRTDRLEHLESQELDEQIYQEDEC
# How it was run: as §1
sequence,measurement,setting,value
CCCAAT,binding signal,[1],"1.27 fold enrichment (6-mer frequency, TF over GST control)"
same,binding signal,[2],"1.34 fold enrichment (6-mer frequency, TF over GST control)"
same,binding signal,[3],"1.1 fold enrichment (6-mer frequency, TF over GST control)"
same,binding signal,[4],"1.27 fold enrichment (6-mer frequency, TF over GST control)"
same,binding signal,[5],"1.32 fold enrichment (6-mer frequency, TF over GST control)"
same,binding signal,[6],"1.24 fold enrichment (6-mer frequency, TF over GST control)"
same,binding signal,[7],"1.3 fold enrichment (6-mer frequency, TF over GST control)"
same,binding signal,[8],"1.32 fold enrichment (6-mer frequency, TF over GST control)"
same,binding signal,[9],"1.19 fold enrichment (6-mer frequency, TF over GST control)"
same,binding signal,[10],"1.19 fold enrichment (6-mer frequency, TF over GST control)"
same,binding signal,[11],"1.18 fold enrichment (6-mer frequency, TF over GST control)"
same,binding signal,[12],"1.27 fold enrichment (6-mer frequency, TF over GST control)"
same,binding signal,[13],"1.22 fold enrichment (6-mer frequency, TF over GST control)"
same,binding signal,[14],"1.29 fold enrichment (6-mer frequency, TF over GST control)"
same,binding signal,[15],"1.15 fold enrichment (6-mer frequency, TF over GST control)"
same,binding signal,[16],"1.23 fold enrichment (6-mer frequency, TF over GST control)"
same,binding signal,[17],"1.18 fold enrichment (6-mer frequency, TF over GST control)"
same,binding signal,[18],"1.28 fold enrichment (6-mer frequency, TF over GST control)"
